Most compounds without a hit are left out; they make up all but 2.4% or so of the library.
D2 ag-1: activates the human D2 dopamine receptor. hit rate 0.53% among 340,000. activation, % at 2 µM. HEK293 T-REx D2 cells, calcium flux agonist mode. AID 485358. P14416;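 active means activation over 3 SD above normal in the single-dose calcium agonist read, cut at about 30% in these data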
Target sequence (P14416 whole entry, looked up): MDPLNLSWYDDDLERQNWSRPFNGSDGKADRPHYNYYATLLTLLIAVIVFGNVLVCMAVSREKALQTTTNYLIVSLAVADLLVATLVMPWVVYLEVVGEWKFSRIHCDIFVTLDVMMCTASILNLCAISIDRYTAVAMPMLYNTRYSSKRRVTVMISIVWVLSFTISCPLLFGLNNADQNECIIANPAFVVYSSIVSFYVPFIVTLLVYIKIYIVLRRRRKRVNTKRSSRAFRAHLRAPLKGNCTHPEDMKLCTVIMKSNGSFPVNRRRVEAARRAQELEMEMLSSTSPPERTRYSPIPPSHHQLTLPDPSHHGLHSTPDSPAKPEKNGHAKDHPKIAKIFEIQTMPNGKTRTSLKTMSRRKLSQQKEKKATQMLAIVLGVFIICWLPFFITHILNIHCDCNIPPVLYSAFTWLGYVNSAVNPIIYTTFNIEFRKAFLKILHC
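In this primary screen, compounds producing a positive calcium signal within 180 s of addition to tetracycline-induced, force-coupled HEK293 Trex D2 cells are flagged; cells are dye-loaded with a no-wash calcium kit beforehand.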
D2 antagonist: antagonists of human D2 dopamine receptor; P14416; HEK293 TREx D2 cells, calcium flux, dopamine EC80; inhibition, % at 10 µM; hit rate 2% among 340,000; in the data active means inhibition above about 30%; inactive means below that, where a call was filed
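Cells plated overnight at 30 C with tetracycline; no-wash calcium dye, 30–90 min RT; 10 s baseline; compound pinned; 180 s read; EC80 dopamine added; another 180 s read.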
D2 PAM-1: positive allosteric modulators of human D2 dopamine receptor. P14416. HEK293 T-REx D2, calcium flux, EC20 dopamine potentiation. potentiation, % at 10 µM. hit rate 0.34% among 340,000;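 active means potentiation over 3 SD above the plate norm, cut at about 30% in these data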
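Calcium flux readout, no-wash dye, 1 read/s. Inducible HEK293 Trex D2 line, overnight 30 C. Compound alone 180 s (agonist flags), then EC20 dopamine, another 180 s to score potentiation.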
D2 PAM-2: positive allosteric modulators of human D2 dopamine receptor; P14416; DiscoveRx D2 beta-arrestin cells, luminescence, 90 min; 100% = 57 uM dopamine signal; potentiation, % (no concentration beside the values); hit rate 0.23% among 360,000; in the data active means potentiation above about 50%; inconclusive means mostly about 30% to 49%
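PathHunter beta-arrestin assay in DiscoveRx D2 cells. Compounds were added with an EC20 of dopamine (50 nM final) for 90 min at 37 deg C. Luminescence was read 1 h after detection reagent, with 57 uM dopamine as the EC100 control.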
D2 ag-2: agonists of human D2 dopamine receptor (beta-arrestin) | hit rate 0.084% among 360,000 | DiscoveRx PathHunter D2 beta-arrestin, luminescence, 90 min; 100% = 57 uM dopamine signal | AID 624465 | activation, % (concentration not given with the values); in the data active means activation above about 40%; inconclusive means between about 15% and that limit
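DiscoveRx PathHunter D2 beta-arrestin cells (2,100/well) attached overnight, then compound-stimulated 90 min at 37 C in HBSS/10 mM HEPES/0.1% Tween-20 buffer; beta-galactosidase complementation read by luminescence after 1 h at ambient temperature. Dopamine 57 uM final (EC100) as control.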
Hits are given with their value; n = inactive; u = inconclusive; x = no result shown.

SMILES	D2 ag-1	D2 antagonist	D2 PAM-1	D2 PAM-2	D2 ag-2
O=C(c1ccccc1F)N1CCCc2ccccc21	n	n	39.1	n	n
COc1ccc(SCCN2CC[C@@H](C)CCC2=O)cc1	n	n	n	n	n
N/C(=N\OC(=O)c1ccccc1Cl)c1cccnc1	n	n	n	96	n
COc1ccc(N2CCN(Cc3cc(=O)c(OCC(=O)Nc4ccccc4)co3)CC2)cc1	n	n	n	n	n
Cc1ccc(NC(=O)CS(=O)CC(=O)N(CC(=O)NC2CCCC2)c2cccc(C)c2C)cc1 (stereo unspecified)	n	55.4	n	n	n
CCN1/C(=C/c2ccc3cc(C)ccc3[n+]2CC)Sc2ccccc21	36.0	n	n	n	n
Cc1cc(-c2nn(-c3ccccc3F)cc2CN2CCC(C(N)=O)CC2)c(C)s1	n	n	n	n	n
CC(=O)c1ccccc1OCCOc1ccccc1C(C)=O	n	n	n	n	n
CCOC(=O)c1ccc(N2C(=O)c3n[nH]c(-c4ccco4)c3C2c2cccc(O)c2)cc1 (stereo unspecified)	n	x	n	x	x
Cc1cc(C)n2nc(C(=O)Nc3c(C)nn(Cc4ccc(F)cc4)c3C)cc2n1	n	51.5	n	n	n
CC(C)N(Cc1ccccc1)c1ncnc2c1nnn2C	n	x	n	x	x
O=C(CCN1CCN(CCO)CC1)Nc1ccc(OCc2ccccc2)cc1	n	n	n	n	n
CCOC(=O)c1c(C)oc2c1c(C(c1ccccc1)N1CCOCC1)c(O)c1ccccc12 (stereo unspecified)	n	57	n	u	n
Cc1ccc(N2C(=O)c3cccc4c(N)ccc(c34)C2=O)c2cccnc12	84	n	n	n	n
COC(=O)c1ccccc1NC(=O)N1CCC(N2CCN(Cc3ccc(F)cc3)C(=O)C2=O)CC1	n	x	n	x	x
CN1CCN(CCCCOc2ccc(F)cc2)CC1	n	n	n	n	n
COc1ccc(N2CCN(C(CNC(=O)c3ccco3)c3ccco3)CC2)cc1 (stereo unspecified)	n	n	n	n	n
CC(=O)c1ccc2c(c1)N(CCCN1CCC(CCO)CC1)c1ccccc1S2	n	74	n	n	n
COc1ccc(CCNC(=O)c2cc(-c3ccc(C)c(C)c3)nc3ccccc23)cc1OC	n	x	n	x	x
CCCc1cc(=O)[nH]c2nnc(SCCC(C)C)n12	n	x	x	x	x
Cc1ccc(C(=O)Nc2ccc3nc(SCC(=O)N4CCCc5ccccc54)sc3c2)cc1	n	x	n	x	x
CCCCn1c(=O)c(Cc2ccccc2)c(O)c2ccccc21	n	n	31.2	n	n
CCCNC(=O)CSC1=N/C(=C/c2ccc(F)cc2)C(=O)N1CC	n	35.0	n	n	n
NC(=O)c1cccnc1	n	40	n	n	n
CCSc1nnc2c(n1)OC(c1ccc(C)s1)Nc1ccccc1-2 (stereo unspecified)	n	x	n	x	x
SMILES	D2 ag-1	D2 antagonist	D2 PAM-1	D2 PAM-2	D2 ag-2
O=C(CCCOc1ccccc1)Nc1nc2ccccc2[nH]1	n	n	69.7	n	n
CC(=O)N1c2ccc(S(=O)(=O)NCC3CCC(C(=O)Nc4cc(C)cc(C)c4)CC3)cc2CC1C (stereo unspecified)	n	x	x	x	x
O=C(CSC1=Nc2ccccc2N=C(c2ccc(F)cc2)C1)NCc1ccccc1	n	x	n	x	x
CSc1nn(CC(=O)Nc2cc(C)ccc2C)c(N)c1S(=O)(=O)c1ccccc1	n	x	n	x	x
COc1cccc(N2CCN(C(=O)c3cc4c(OC)c(OC)c(OC)cc4[nH]3)CC2)c1	n	38	n	n	n
O=C(NCc1ccc(F)cc1Cl)c1cc(=O)[nH]c2ccc(S(=O)(=O)N3CCCCC3)cc12	x	x	n	x	x
Cc1nnc(NC(=O)c2ccc(S(=O)(=O)N3CC(C)CC(C)C3)cc2)o1 (stereo unspecified)	n	n	35	n	n
CS(=O)(=O)N(CCc1ccccc1)CC(N)=O	n	31.3	n	n	n
Cc1cc(NC(=O)CCC(=O)N(c2ccc(C)c(F)c2)C(C(=O)NC2CCCC2)c2ccco2)no1 (stereo unspecified)	x	x	n	n	n
CCOc1ccc(CC(=N)C2=C(O)CC(C)(C)CC2=O)cc1OCC	n	n	n	n	n
CN(C)C=NC(=O)c1cc(C(=O)c2ccccc2Cl)c[nH]1	n	46	n	n	n
CCOc1ccc(N2CC(C(=O)NCc3ccc4c(c3)OCO4)CC2=O)cc1 (stereo unspecified)	n	36	n	n	n
CCOC(=O)c1cccc(NC(=O)CNS(=O)(=O)c2cccs2)c1	n	n	44	n	n
CCN1C(=O)c2cccc3c(N)ccc(c23)C1=O	151	61	n	n	n
COc1cc(CN2C[C@@H](CO)O[C@@H](n3cnc4c(Nc5ccccc5)ncnc43)C2)cc(OC)c1OC	x	x	x	n	n
Cc1ccc(Cl)cc1NC(=O)CN1C(=O)C(C)(C)c2cc(S(=O)(=O)N3CCCCC3)ccc21	n	x	n	x	x
CN(C)S(=O)(=O)N1CCCN(S(=O)(=O)N(C)C)CC1	n	n	42.0	n	n
Cc1nc(SCC(=O)Nc2ccccc2Cl)oc1C	n	31	n	n	n
COCCNC(=O)CN(C(=O)c1ccc(N2CCCC2)nc1)c1ccc(Cl)cc1	n	n	34	n	n
CC(=O)N1c2ccc(S(=O)(=O)N3CCC(C(=O)Nc4cccc(C)c4)CC3)cc2CC1C (stereo unspecified)	n	n	n	n	n
C/C=C(\C)CN1CCc2cc(OC)c(OC)cc2C1	n	n	31	n	n
CN(C)S(=O)(=O)c1cccc(C(=O)Nc2ccc(Cl)cn2)c1	n	37	n	n	n
COc1ccccc1-n1c(SCC(=O)NC2CCS(=O)(=O)C2)nc2cc([N+](=O)[O-])ccc21 (stereo unspecified)	n	n	n	n	n
O=C(c1ccc(Cn2c(=S)[nH]c3ccccc3c2=O)cc1)N1CCN(c2ccccn2)CC1	n	33	n	n	n
COc1ccccc1NC(=O)Nc1nc(C(C)(C)C)cs1	n	35	n	n	n
COc1ccc(C(=O)COC(=O)CCN=C2NS(=O)(=O)c3ccccc32)c(OC)c1	n	n	n	n	n
CCOCCOC(=O)c1ccc(NC(=O)/C=C/c2ccc(OC)c(OC)c2)cc1	n	x	n	x	x
O=C(CCCCCN1C(=O)c2ccccc2C1=O)Nc1ccc(F)cc1	n	34	n	n	n
COc1ccc(C(CNc2ccc(S(=O)(=O)N3CCN(C)CC3)cc2[N+](=O)[O-])N(C)C)cc1 (stereo unspecified)	n	n	n	n	n
Cn1c(CCCOc2ccc(Cl)cc2Cl)nnc1SCC(=O)Nc1nccs1	n	31.9	n	n	n
